From PubChem
Most compounds without a hit are left out; they make up all but 8.7% or so of the library.
BAZ2B inh: blocks human BAZ2B. Potency, µM (top dose mostly 114 µM), inactives show at the highest dose activity change, negative = inhibition, actives largely listed as inhibitors. hit rate 4.4% among 360,000. AlphaScreen BAZ2B-H3K14Ac peptide displacement. Q9UIF8; further: on the % scale 0 is the no-effect control and ±100 the full control effect; nearly all actives have a fitted effect of over 60% in size
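Protein-peptide AlphaScreen: BAZ2B 50 nM, b-H3K14Ac 50 nM, 1x PBS pH 7.4 + 0.01% Tween-20. Preincubation 30 min RT; cpd 30 min RT (top 110 uM); beads 20 min RT, light-protected.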
Sfp inh: Sfp phosphopantetheinyl transferase inhibition. Q9F4F7. Biochemical Sfp PPTase activity, qHTS. Potency, µM, for inactives: largest response in the series, negative = inhibition, actives largely listed as inhibitors. hit rate 3.5% among 310,000. AID 1490;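 further: the enzyme is Sfp with the accession as filed and its product quenches rhodamine fluorescence; 0% = enzyme reaction without inhibitor and -100% = no enzyme wells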
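Fluorescence-quenching assay with 15 nM Sfp, 5 uM rhodamine-CoA and 12.5 uM BHQ-2-labelled ybbR peptide in pH 7.6 Hepes/MgCl2 buffer. Enzyme was pre-incubated with compound for 15 min at room temperature. Rate was taken from the 30-min fluorescence change (525/598 nm).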
HP1b chromo inh: inhibitors of HP1-beta chromodomain binding to methylated histone tails. AlphaScreen HP1-beta / biotin-H3K9me3 peptide binding. P83916. hit rate 0.56% among 390,000. Potency, µM (titrated, usually from 114 µM), without a hit: top-dose activity change, negative = inhibition, usual class: inhibitors. AID 540317; further: nearly all actives have a fitted effect of over 70% in size
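AlphaScreen: HP1-beta (50 nM) preformed 30 min with biotin-H3(1-18)K9me3 peptide (50 nM) in PBS pH 7.4, 0.01% Tween-20. Compound added for 30 min at RT, then streptavidin donor/nickel chelate acceptor beads (10 ug/mL) for 30 min.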
JMJD2A Tudor inh: JMJD2A Tudor domain (human) inhibition. AlphaScreen JMJD2A-Tudor / H3K4me3 peptide binding. hit rate 4.4% among 390,000. Potency, µM (titrated, usually from 114 µM), without a hit: at the top dose activity change, negative = inhibition, actives largely listed as inhibitors; further: on the % scale 0 is the no-effect control and ±100 the full control effect; nearly all actives have a fitted effect of over 50% in size
G9a block: G9a (human) methyltransferase inhibition; Q96KQ7; G9a H3K9 monomethylation, AlphaScreen, 2 h; Potency, µM (doses to about 102 µM), inactives show top-dose activity, negative = inhibition, actives largely listed as inhibitors; hit rate 8.8% among 350,000; AID 504332; further: on the % scale 0 is the no-effect control and ±100 the full control effect; nearly all actives have a fitted effect of over 75% in size
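Compounds were preincubated with 20 nM G9a for 15 min, after which biotinylated H3K9 peptide (500 nM) and SAM (20 uM) started a 2 h room-temperature reaction. Monomethylated product was quantified by antibody-based AlphaScreen chemiluminescence.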
ALOX12 inh: blocks human arachidonate 12S-lipoxygenase; P18054; purified 12hLO, xylenol orange hydroperoxide absorbance; Potency, µM (highest dose often 108 µM), without a hit: at the top dose activity change, negative = inhibition, usual class: inhibitors; hit rate 1.1% among 580,000; AID 1671190; further: on the % scale 0 is the no-effect control and ±100 the full control effect
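Purified human 12hLO at 150 nM in 25 mM Hepes, 0.01% Triton X-100, pH 7.0, preincubated 15 min at room temperature with compound. Reaction started with 40 uM arachidonic acid, 30 min at room temperature. Hydroperoxide measured by Fe-xylenol orange, 573/405 nm absorbance ratio.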
Active calls of the source: *; ? = inconclusive; · = no result shown; [ ] = dose if it differs, or a comment. The call rests on the fitted dose curve; in most records, active means well fitted curve in the direction sought with a large enough effect; inconclusive means small, poorly fitted or top-dose-only effect, or another doubt; inactive means no such curve, though single readings can be large; an effect the other way counts as inactive or inconclusive. Potency means the concentration at half of the fitted maximal effect.

SMILES | BAZ2B inh | Sfp inh | HP1b chromo inh | JMJD2A Tudor inh | G9a block | ALOX12 inh
Cc1ccc(C(=O)CSc2nnc(CNc3nc(-c4ccccc4)cs3)n2C)cc1 | ? | -4% | 18% | -28%[11.4 µM] | 35µM* | -9%
C#CCOc1ccc(/C=C2/C(=O)ON=C2C)cc1Cl | -4% | ? | -5% | 13µM* | 35µM* | 8.9µM*
CNC(=O)[C@@H]1C[C@H](N)CN1S(=O)(=O)c1cccc(OC)c1 | · | · | · | · | · | 24%
Nc1[nH]c(N=NC(=O)c2ccc(F)cc2)c2ccccc12 | ? | -16% | 18% | -23% | 8% | -6%
Cc1nc(C)c(-c2csc(Nc3ccc(S(N)(=O)=O)cc3)n2)s1 | -16% | -10% | 35% | -15% | ? | -1%
COc1ccc(NC(=O)CC2Nc3ccccc3NC2=O)cc1 (stereo unspecified) | -1% | · | 24% | -6% | -4%[59 µM] | 30%
CS(=O)(=O)N1CCN(CC(=O)Nc2sc3c(c2C#N)CCCC3)CC1 | · | · | · | · | · | -3%
CCCn1c(=O)c2sc(N3CCC(C)CC3)nc2n(CC(=O)Nc2cc(Cl)ccc2C)c1=O | · | · | · | · | · | -15%
COc1ccc(C(=O)NC(=S)N2CCCC2)cc1 | -3% | -6% | 11% | -18% | · | ?
O=C(NCC1CCCO1)c1ccc(NS(=O)(=O)c2cccs2)cc1 (stereo unspecified) | -34% | ? | 10% | ? | 35µM* | 2%
COc1cc(OC)cc(C(=O)N2CCCN(S(C)(=O)=O)c3ccccc32)c1 | · | · | · | · | · | -7%
COC(=O)C1=C(C)N(C)C(=S)NC1c1ccc(Cl)cc1 (stereo unspecified) | -21% | 10% | 16% | -4% | 2%[59 µM] | ?
O=C(NCCc1ccccc1)c1cccc(Br)c1 | -1% | -9% | 58% | 7% | · | -6%
CC1(C)CC(=O)C2=C(C1)NC1=C(C(=O)c3ccccc31)C2c1ccccc1 (stereo unspecified) | 32µM* | 0% | 50µM* | 40µM* | 20µM* | ?
COc1ccc(C(=O)NCC(c2ccc(N(C)C)cc2)N2CCc3ccccc32)cc1 (stereo unspecified) | 8.9µM* | · | 10µM* | 7.1µM* | 10µM* | -5%
O=c1c2cc(Br)cc(Br)c2oc2nc3n(c(=O)c12)CCCS3 | 3% | 3% | · | · | 21%[59 µM] | ·
Cc1cccc(-c2noc(-c3ccccc3C(=O)NCc3ccco3)n2)c1 | 50µM* | 40µM* | 5% | ? | ? | ?
CC1CCN(C2CCN(C(=O)c3ccccc3F)CC2)CC1 | ? | -12% | ? | 0.89µM* | 28µM* | -63%
O=C(N/N=C/c1ccoc1)c1ccccc1O | ? | -1% | 3% | -19% | -5% | -2%
O=[N+]([O-])c1ccc(N2CCOCC2)c(S(=O)(=O)N2CCOCC2)c1 | · | 19% | 30% | -14% | -34% | -8%
O=C(NCC(c1ccco1)N1CCc2ccccc21)c1ccc([N+](=O)[O-])cc1 (stereo unspecified) | -7% | · | -2% | -22% | 26%[2.33 µM] | -2%
CCC(CO)NC(=O)c1nc(-c2ccc3[nH]ccc3c2)no1 (stereo unspecified) | · | · | · | · | · | -2%
Cc1ccc(Nc2cc(C)c(O)c(C)c2)cc1 | 7.1µM* | ? | 50µM* | 40µM* | 25µM* | 0%
O=C(Cc1cc(Cl)c2c(c1)OCCCO2)NC1CCN(CC(F)F)CC1 | · | · | · | · | · | 109%
CC(C)NC(=O)C1CC(c2c(F)cccc2Cl)=NO1 (stereo unspecified) | · | · | · | · | · | 2%
SMILES | BAZ2B inh | Sfp inh | HP1b chromo inh | JMJD2A Tudor inh | G9a block | ALOX12 inh
COc1cnc(-c2ccccn2)nc1Oc1ccccc1 | 25µM* | 7% | 45% | 89µM* | -4% | 0%
O=C(C1COc2ccccc2O1)N1CCc2ccccc21 (stereo unspecified) | 45µM* | -7% | ? | 79µM* | 50µM* | ?
CS(=O)(=O)Nc1cccc(C2=NN(S(=O)(=O)c3ccc(F)cc3)C(c3cccs3)C2)c1 (stereo unspecified) | -5% | 4% | -5% | 79µM* | -18%[59 µM] | ?
Cc1cc(OCCCCCn2ccnc2)cc(C)c1Cl | ? | 15% | 4% | ? | -43%[59 µM] | ?
CC(=O)C1=C(C)N(CC(C)C)C(=S)NC1c1ccc(Br)cc1 (stereo unspecified) | · | · | · | · | · | 40µM*
COc1ccc(OCC(=O)N2CCN(C(=O)c3ccccc3)CC2)cc1 | 14% | 4% | 18% | -29% | 14%[12.7 µM] | 13%
Cc1cccc(N/N=C/c2ccc(F)c(F)c2)c1 | · | · | · | · | · | 5.6µM*
Cc1ccc2nc(-c3cccc(-c4nc5ccc(C)cc5o4)n3)oc2c1 | · | · | ? | 18µM* | · | ·
Cc1c(C)c2ccc(OCC(=O)OCc3ccccc3)c(C)c2oc1=O | · | · | · | · | · | 4%
Cc1ccc(-c2c(C)cc3oc(=O)cc(-c4ccccc4)c3c2C)cc1 | · | -15% | 22% | -16% | 36% | -2%
CCOC(=O)c1cc2sccc2n1CC(=O)N1CCCc2ccccc21 | -3% | -6% | 11% | -22% | -5%[12.7 µM] | ?
O=C(CC1CCCCC1)N1CCC2(CC1)NC(=O)N(c1cccc(F)c1)N2 | · | · | · | · | · | 2.8µM*
CCc1c(C)sc(NC(=O)/C=C/C(=O)O)c1C(N)=O | -8% | -81% | 32% | -21% | 35µM* | ?
O=C(C(=S)N1CCOCC1)c1c[nH]c2ccccc12 | ? | 11µM* | 12% | 5% | -122%[59 µM] | -11%
CCCCCCCNC(=O)CCC(=O)NCCCC | · | · | · | · | · | 7%
CCOc1cc(/C=C2\CCCC(C(=O)C(F)(F)F)=C2O)ccc1O | -33% | -17% | 15% | -33% | 20µM* | ?
Brc1ccc(OCCCCCN2CCOCC2)cc1 | 35µM* | -16% | -25% | 3.2µM* | 3.2µM* | ?
CCOc1ccc(C(C)(N)C(=O)O)cc1 (stereo unspecified) | -38% | -8% | 6% | 3.5µM* | ? | -11%
Cc1ccc(Nc2nnc(SCc3nnc(C(C)(C)C)o3)s2)cc1 | · | · | · | · | · | 1%
Cc1onc(-c2ccccc2Cl)c1C(=O)Nc1sc2c(c1C#N)CCC2 | -32% | 18µM* | ? | ? | 10µM* | ?
COc1cc(C)c(NC(=S)NCCCN2CCOCC2)cc1OC | -19% | -25% | 26% | -3%[57.1 µM] | 35µM* | -7%
S=C(NNc1ccnc2cc(Cl)ccc12)Nc1ccccc1Cl | ? | ? | ? | 56µM* | 11µM* | ?
O=C(CC(c1ccc(F)cc1)N1Cc2ccccc2C1=O)NCc1ccc(F)cc1 (stereo unspecified) | · | · | · | · | · | 16%
CCOc1ccc(C(=O)N2CCC(Cc3nc(-c4cnccn4)no3)CC2)cc1OCC | · | · | · | · | · | 40%
COc1ccc(NC(=O)c2c(NC(=O)CCC(=O)O)sc(-c3ccccc3)c2C)cc1 | -34% | 16µM* | -25% | -19% | 5.6µM* | ?
CC(=O)c1c(C)oc2ccc(NS(=O)(=O)c3ccc(F)cc3C)cc12 | 6% | 18% | -1% | -12% | 22% | -6%
